An excerpt weighted towards active compounds, which were near 4.6% of everything screened.
SKKanGAS inh: SKKanGAS growth inhibition | inhibition, % at 7.5 µM | S. pyogenes SKKanGAS, kanamycin growth, BacTiter-Glo, 6 h | actives 1.3% (n = 300,000);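 active = mean replicate score, as percent of positive control median, at least 50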;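 also: strain carries kanamycin resistance gene driven by streptokinase promoter and grows in 40 µg/ml kanamycin; loss of luminescence reflects streptokinase promoter inhibition or plain growth inhibition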
tim10-1 inh: inhibits growth of tim10-1 mutant yeast; S. cerevisiae tim10-1 ts strain growth, BacTiter-Glo, 24 h; inhibition, % at 20 µM; actives 2.2% (n = 330,000);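 active = inhibition of at least 40%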;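 also: mutant grown at 25 °C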
TIM10 inh: inhibits growth of TIM10 yeast strain | S. cerevisiae TIM10 strain growth, BacTiter-Glo luminescence, 24 h | inhibition, % at 10 µM | actives 1.4% (n = 330,000) | AID 463195;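 active = inhibition of 40% or more at the single tested concentration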;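 also: wild-type TIM10 isogenic control strain grown at permissive 25 °C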
tim23-1 inh: inhibits growth of tim23-1 mutant yeast | actives 1.3% (n = 330,000) | S. cerevisiae tim23-1 growth, BacTiter-Glo luminescence, 24 h | AID 463212 | inhibition, % at 20 µM;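 active = growth inhibition of the mutant yeast at or above 50%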;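 also: temperature-sensitive mutant grown at 25 °C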
NLRP3 yeast inh: blocks the NALP3 inflammasome reconstituted in yeast; actives 0.39% (n = 330,000); inhibition, % at 10 µM; Yeast reconstituted NLRP3/ASC/caspase-1, beta-gal luminescence, 24 h;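 active = inhibition of 50% or more; inactive = inhibition below 50%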
tim10-1 confirm: confirmation of tim10-1 mutant yeast growth inhibitors; shares compounds with tim10-1 inh; S. cerevisiae tim10-1 ts strain growth, BacTiter-Glo, 24 h; inhibition, % at 20 µM; actives 56% (n = 7,400); AID 463213;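 active = inhibition of yeast growth at or above a set limit in either of two repeat tests at 20 µM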;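 also: tim10-1 mutant grown at permissive 25 °C to find synthetic lethal compounds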
Large screens that a line does not name were inactive (follow-up assays come after a bar, where shown).

CC(C)(C)c1nnc(SCC(=O)Nc2ccc(N3CCCCC3)cc2)n1N	none (no result: SKKanGAS inh)
COc1ccc(C(=O)C(CN2CCCC2)c2ccccc2)cc1 (configuration not stated)	tim10-1 inh 45 | tim10-1 confirm 43
O=C(Nc1ccc(Cl)c(S(=O)(=O)N2CCCC2)c1)c1cc(=O)[nH]c2ccccc12	none (no result: SKKanGAS inh)
CCC(C)c1ccc(NC(=O)C2CCCN(c3ncccn3)C2)cc1 (configuration not stated)	tim10-1 inh 41.9 | tim10-1 confirm 40.8
S=c1[nH]nc(-c2ccccn2)n1/N=C/c1cccc2ccccc12	tim10-1 inh 41 | tim10-1 confirm inactive
N#CC1=C(SCC(=O)c2ccc(Cl)cc2)NC2=C(C(=O)CCC2)C1c1ccco1 (configuration not stated)	tim10-1 inh 46 | tim10-1 confirm inactive
CCCCCCN1C=C/C(=C\C=C(C#N)C#N)c2ccccc21	tim10-1 inh 49 | tim10-1 confirm inactive
Cc1ccc(-c2csc(C3C(N)=NC(S)=C(C#N)C34CCCCC4)n2)cc1 (configuration not stated)	tim10-1 inh 44.5 | tim10-1 confirm inactive
c1ccc(CNc2nc(-c3cccnc3)nc3ccccc23)cc1	none
Oc1ccc(-c2nccc(-c3ccccn3)n2)cc1	none
Cc1cc(=O)[nH]c(SCc2ccccc2)n1	none
Cc1ccc(-n2c(C)cc(C(=O)Cn3nc(C(=O)O)c4ccccc4c3=O)c2C)cc1	tim10-1 inh 42 | tim10-1 confirm inactive
O=[N+]([O-])c1ccc(Nc2nc(N/N=C/c3cccc(F)c3)nc(N3CCCC3)n2)cc1	none
COc1ccc(Cl)cc1NC(=O)C(OC)c1ccccc1 (configuration not stated)	none
OCCN1CCN(CCCN2c3ccccc3Sc3ccc(C(F)(F)F)cc32)CC1	tim10-1 inh 42 | tim10-1 confirm 30
CCc1nc(N2CCCCC2)c2oc3ccccc3c2n1	tim10-1 inh 41 | tim10-1 confirm inactive
CCN(C(=O)CSc1nnc(COc2cccc(C)c2)o1)c1nc(C)cs1	none
Cc1ccc(-c2ccc(=O)n(CC(=O)N3CCN(c4cc(Cl)ccc4C)CC3)n2)cc1	tim10-1 inh 43 | tim10-1 confirm inactive
CCn1c(=O)c(C(=O)NCc2ccccc2)c(O)c2ccccc21	none
COc1ccc(S(=O)(=O)Cc2ccc(C(=O)N3CCN(c4ccc(Cl)cc4)CC3)o2)cc1	tim10-1 inh 46 | tim10-1 confirm inactive
O=c1c2ccccc2sc2ccc(C#CC3(O)CCCCC3)cc12	tim10-1 inh 41 | tim10-1 confirm 35
COc1ccc(/C(N)=N/OC(=O)Cc2ccc(C)cc2)cc1OC	none
CC(Sc1nnc(C2CC2)n1C1CC1)C(=O)N(C)C1(C#N)CCCCC1 (configuration not stated)	none (no result: SKKanGAS inh)
CCOc1ccc(N2C(=O)/C(=C\c3ccccc3OC)S(=O)(=O)C2c2cccc([N+](=O)[O-])c2)cc1 (configuration not stated)	tim10-1 inh 45 | tim10-1 confirm 41
O=C(N=C1SC2CS(=O)(=O)CC2N1Cc1ccc(Cl)cc1)C1CC1 (configuration not stated)	none
Cc1ccc(-n2nc(C)cc2Nc2ncc(Cl)cc2Cl)cc1	none
CC(NC(=O)c1ccc(F)cc1)c1nc2ccccc2n1Cc1ccccc1F (configuration not stated)	tim10-1 inh 42 | tim10-1 confirm 29
CCOC(=O)c1c(C)[nH]c(C)c1S(=O)(=O)N1CCN(C(=O)c2ccco2)CC1	none
CCC(C)Nc1nc(-c2cccc(OC)c2O)nc2ccccc12 (configuration not stated)	none
C(=N\Nc1nc2ccccc2[nH]1)/c1ccccc1	none
FC(F)(F)c1ccc(N2CCOCC2)c(Nc2nc3ccccc3n3cnnc23)c1	tim10-1 inh 54 | tim10-1 confirm 59
Cc1ccc2nc(-c3ccncc3)c(Nc3ccccc3)n2c1	none
COc1cccc(/C=N/n2c(N)c(S(=O)(=O)c3cccs3)c3nc4ccccc4nc32)c1	none
O=C(NCC1CCCCC1)c1ccc([N+](=O)[O-])cc1	none
CSc1nc(-c2ccccc2)cn1-c1ccc(NC(C)=O)cc1	tim10-1 inh 46 | tim10-1 confirm 31
O=S(=O)(c1ccc(NC(=S)N/N=C/c2c3ccccc3cc3ccccc23)cc1)N1CCOCC1	tim10-1 inh 50 (no result: SKKanGAS inh) | tim10-1 confirm 30
NS(=O)(=O)c1ccc(CCNCc2ccccc2OCc2ccc(F)cc2)cc1	none

Bioassay records deposited in PubChem BioAssay by several laboratories.
